In PubChem BioAssay (Tox21) one finds Potency, activity change, positive = activation and outcome data, which are given here for 30 compounds.

A short description of experiment [1]: qHTS assay for small molecule agonists of the p53 signaling pathway (AID 651631). Further: nearly all actives have a fitted effect of over 15% in size. Further: potency means the concentration at half of the fitted maximal effect. Summed up: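 Quantitative high-throughput format: 4,000 p53RE-bla HCT-116 cells/well, 5 h pre-incubation, 16 h compound exposure at 37 °C, 2 h room-temperature substrate step, fluorescence intensity measured.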
Experiment [2] can be described thus: qHTS assay to identify small molecule agonists of the estrogen related receptor (ERR) signaling pathway from Tox21 library (AID 1224849). Further: nearly all actives have a fitted effect of over 15% in size. The settings on record: ERR reporter cell line, ONE-Glo luciferase, 18 h; at 92.4 µM (top of the series) unless noted. The procedure, abridged: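 Luciferase activity in ERR pathway reporter cells served as the agonist readout; exposure lasted 18 h at 37 C, with ONE-Glo detection after 30 min at room temperature.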

Experiment [3] addresses Acetylcholinesterase (Homo sapiens) (UniProt P22303). Briefly: Acetylcholinesterase (AChE) small molecule antagonists: colormetric cell-based qHTS assay (AID 1347395). Further: nearly all actives have a fitted effect of over 30% in size. The procedure, abridged:
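In this cell-based qHTS, attached SH-SY5Y cells were treated with test chemicals for 30 min, after which acetylthiocholine hydrolysis was followed by DTNB colour development over 90 min at 37 C.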

The target is the same in experiment [4]. Briefly: Acetylcholinesterase (AChE) small molecule antagonists: fluorescence cell-based qHTS assay (AID 1347398). Further: nearly all actives have a fitted effect of over 50% in size. The conditions noted are these: Potency: AChE activity; outcome: AChE activity. Summed up: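 Cellular AChE activity read as thiocholine from acetylthiocholine hydrolysis, detected by Thiolite Green fluorescence at 490/520 nm after 40 min at room temperature. Compounds were pre-incubated 30 min at 37 C on adherent SH-SY5Y cells.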

Experiment [5] shares this target. The experiment can be described thus: Acetylcholinesterase (AChE) small molecule antagonists: enzyme-based qHTS assay with human liver microsomes (AID 1347399). Further: nearly all actives have a fitted effect of over 60% in size. The settings on record: Potency: qHTS inhibition; outcome: qHTS inhibition. Summed up: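 Recombinant human AChE (50 mU/mL in the enzyme mix) and human liver microsomes (0.25 mg/mL final) were preincubated with compound and NADPH (0.25 mg/mL final) for 30 min at 37 C. Acetylthiocholine/DTNB was then added; thiocholine was read colorimetrically after 10 min at room temperature.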

A short description of experiment [6]: qHTS assay for small molecule disruptors of the mitochondrial membrane potential (AID 720635; active means well fitted curve in the direction sought with a large enough effect in the repeat runs; an effect the other way counts as inactive or inconclusive; further: potency means the concentration at half of the fitted maximal effect). The procedure, abridged:
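Mitochondrial membrane potential tracked with Mito-MPS dye, red aggregates (ex 540/em 590 nm) against green monomers (ex 490/em 535 nm). Compound treatment 1 hr at 37C, dye 30 min in HepG2.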

Experiment [7] addresses Androgen receptor (Homo sapiens) (UniProt P10275). The experiment can be described thus: qHTS assay to identify small molecule antagonists of the androgen receptor (AR) signaling pathway (AID 743035; active means well fitted inhibition curve with a large enough effect in the signal ratio in the repeat runs, not every such curve was filed as active; the % refers to the signal ratio). The procedure, abridged: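 Reporter HEK293 cells were exposed to compounds and R1881 overnight (16 h, 37C); beta-lactamase activity was then quantified by FRET fluorescence.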

Experiment [8] shares this target. Briefly: qHTS assay to identify small molecule antagonists of the androgen receptor (AR) signaling pathway using the MDA cell line (AID 743042; active means well fitted curve in the direction sought with a large enough effect in the repeat runs; an effect the other way counts as inactive or inconclusive; further: nearly all actives have a fitted effect of over 55% in size; further: potency means the concentration at half of the fitted maximal effect). The procedure, abridged:
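Antagonist mode: compounds plus R1881 agonist added to MDA-kb2 AR-luc cells, incubated 16 h at 37C. Luciferase reporter luminescence quantified, with multiplexed CellTiter-Fluor readout for cell viability.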

The target of experiment [9] is Estrogen receptor (Homo sapiens) (UniProt P03372). Briefly: qHTS assay to identify small molecule antagonists of the estrogen receptor alpha (ER-alpha) signaling pathway (AID 743069; active means well fitted curve in the direction sought with a large enough effect in the signal ratio in the repeat runs, not every such curve was filed as active; the % refers to the signal ratio). Summed up:
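Antagonist mode: compounds in DMSO were co-added with 17beta-estradiol to ER-alpha-bla HEK293 cells (2% charcoal-stripped serum) and left 18 h at 37C. Reporter inhibition was measured as FRET fluorescence after 2 h LiveBLAzer substrate at room temperature.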

Experiment [10] is described as follows: qHTS assay to identify small molecule antagonists of the estrogen receptor alpha (ER-alpha) signaling pathway using the BG1 cell line (AID 743080).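 Further: BG1 cells stimulated with 17beta-estradiol alongside compound; nearly all actives have a fitted effect of over 25% in size.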 The procedure, abridged: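 Luciferase inhibition measured with ONE-Glo after 30 min at RT in BG1Luc4E2 cells given test compounds and 17beta-estradiol for 21.5 h at 37 C; CellTiter-Fluor viability read in the same wells beforehand.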

Experiment [11] is described as follows: qHTS RealTime-Glo MT Cell Viability Assay in HEK293 cells - 0 hour (AID 1224880; active means well fitted curve in the direction sought with a large enough effect in the repeat runs; an effect the other way counts as inactive or inconclusive; further: top concentration of the series differs between compounds; nearly all actives have a fitted effect of over 45% in size). The procedure, abridged: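 Kinetic, non-lysing viability readout. Seed HEK293 (600/well) with reagent, incubate 5 h at 37 C/5% CO2, pin 23 nL compound in DMSO, incubate at 37 C, read luminescence at 0, 8, 16, 24, 32, 40 h.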
Experiment [12] deals with Androgen receptor (Homo sapiens) (UniProt P10275). Briefly: qHTS assay to identify small molecule agonists of the androgen receptor (AR) signaling pathway using the MDA cell line (AID 743040; active means well fitted curve in the direction sought with a large enough effect in the repeat runs; an effect the other way counts as inactive or inconclusive; further: nearly all actives have a fitted effect of over 20% in size; further: potency means the concentration at half of the fitted maximal effect). Summed up:
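Luciferase agonist assay: 16 h compound exposure at 37C without CO2 in MDA-kb2 AR-luc cells, whose MMTV promoter responds to both AR and GR. Luminescence measured after 30 min room-temperature incubation with ONE-Glo.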

Experiment [13] is described as follows: qHTS assay to identify small molecule antagonists of the estrogen receptor alpha (ER-alpha) signaling pathway using the BG1 cell line in the presence of 0.1 nM 17-beta-estradiol - cell viability counter screen (AID 1259241; active means well fitted curve in the direction sought with a large enough effect in the repeat runs; an effect the other way counts as inactive or inconclusive; further: nearly all actives have a fitted effect of over 40% in size). Summed up:
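CellTiter-Fluor read (30 min, 37C) on ER-alpha/ERE-luc VM7Luc4E2 cells; 22 hr compound treatment; agonist 0.1 nM E2 final; same-well multiplex.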

A short description of experiment [14]: qHTS assay to identify small molecule antagonists of the androgen receptor (AR) signaling pathway using the MDA cell line in the presence of 0.5 nM R1881 - cell viability counter screen (AID 1259242; active means well fitted curve in the direction sought with a large enough effect in the repeat runs; an effect the other way counts as inactive or inconclusive; further: nearly all actives have a fitted effect of over 45% in size). Summed up: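 Cells seeded at 3,000/well and allowed 5 hr at 37C, 0% CO2 before compound transfer and R1881 (0.5 nM final) addition; 16 hr later, live-cell protease fluorescence indicated cytotoxicity.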

For experiment [15], the target named is Acetylcholinesterase (Homo sapiens) (UniProt P22303). The experiment can be described thus: Acetylcholinesterase (AChE) small molecule antagonists: enzyme-based qHTS assay (AID 1347397). Further: nearly all actives have a fitted effect of over 55% in size. The settings on record: Potency: AChE enzyme activity inhibition; outcome: AChE enzyme activity inhibition. Summed up:
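Colorimetric DTNB readout of acetylthiocholine hydrolysis, 10 min at room temperature, after 30 min room-temperature exposure of 50 mU/mL recombinant human enzyme to compound; DMSO vehicle control.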

Values without a mark were called inactive. Inconclusive results are not listed. Calls of active or inactive are those of the source. Unless noted, the call rests on the fitted dose curve.
On the % scale 0 is the no-effect control and ±100 the full control effect.

Estrogen receptor (Homo sapiens), sequence (P03372 whole entry, looked up): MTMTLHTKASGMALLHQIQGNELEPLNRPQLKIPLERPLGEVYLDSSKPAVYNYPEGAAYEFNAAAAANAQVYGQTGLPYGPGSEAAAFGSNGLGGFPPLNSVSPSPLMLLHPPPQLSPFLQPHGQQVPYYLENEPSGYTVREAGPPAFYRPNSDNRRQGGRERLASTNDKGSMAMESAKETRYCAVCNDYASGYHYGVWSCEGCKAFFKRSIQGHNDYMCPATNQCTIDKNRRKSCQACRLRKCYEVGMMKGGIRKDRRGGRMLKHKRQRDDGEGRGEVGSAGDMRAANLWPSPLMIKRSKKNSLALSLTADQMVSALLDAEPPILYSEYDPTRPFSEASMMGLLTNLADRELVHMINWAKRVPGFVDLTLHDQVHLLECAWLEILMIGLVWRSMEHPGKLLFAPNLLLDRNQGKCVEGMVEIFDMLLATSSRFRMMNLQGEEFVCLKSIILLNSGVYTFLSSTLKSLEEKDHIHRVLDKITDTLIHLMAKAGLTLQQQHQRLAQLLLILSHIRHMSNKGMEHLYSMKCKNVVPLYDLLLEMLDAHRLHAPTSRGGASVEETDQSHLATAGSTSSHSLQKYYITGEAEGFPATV
Androgen receptor (Homo sapiens), sequence (P10275 whole entry, looked up): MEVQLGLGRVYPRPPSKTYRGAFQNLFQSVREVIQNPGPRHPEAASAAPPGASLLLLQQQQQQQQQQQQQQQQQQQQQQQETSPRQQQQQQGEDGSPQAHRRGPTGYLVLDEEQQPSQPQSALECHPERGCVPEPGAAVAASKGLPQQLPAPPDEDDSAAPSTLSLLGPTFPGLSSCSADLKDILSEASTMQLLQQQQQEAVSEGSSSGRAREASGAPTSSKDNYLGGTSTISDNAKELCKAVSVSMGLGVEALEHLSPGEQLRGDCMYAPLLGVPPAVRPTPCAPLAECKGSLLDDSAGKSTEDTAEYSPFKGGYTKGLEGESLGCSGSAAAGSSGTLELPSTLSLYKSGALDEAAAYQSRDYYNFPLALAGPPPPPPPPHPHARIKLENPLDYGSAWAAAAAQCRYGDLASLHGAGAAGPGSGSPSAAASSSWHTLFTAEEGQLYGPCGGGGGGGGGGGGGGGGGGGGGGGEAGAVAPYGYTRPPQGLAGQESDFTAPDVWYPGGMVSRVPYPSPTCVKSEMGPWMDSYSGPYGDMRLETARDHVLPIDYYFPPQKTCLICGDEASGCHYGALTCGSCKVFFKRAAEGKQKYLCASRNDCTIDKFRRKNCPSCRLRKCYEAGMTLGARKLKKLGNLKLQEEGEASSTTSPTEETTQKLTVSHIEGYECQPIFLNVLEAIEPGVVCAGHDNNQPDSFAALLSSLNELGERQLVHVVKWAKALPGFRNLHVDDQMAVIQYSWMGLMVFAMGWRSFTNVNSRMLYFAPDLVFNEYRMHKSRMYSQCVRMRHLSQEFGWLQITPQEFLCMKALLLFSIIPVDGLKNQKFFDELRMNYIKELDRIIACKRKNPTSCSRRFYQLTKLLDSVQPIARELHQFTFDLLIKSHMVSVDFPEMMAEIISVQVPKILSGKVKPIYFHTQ
Acetylcholinesterase (Homo sapiens), sequence (P22303 whole entry, looked up): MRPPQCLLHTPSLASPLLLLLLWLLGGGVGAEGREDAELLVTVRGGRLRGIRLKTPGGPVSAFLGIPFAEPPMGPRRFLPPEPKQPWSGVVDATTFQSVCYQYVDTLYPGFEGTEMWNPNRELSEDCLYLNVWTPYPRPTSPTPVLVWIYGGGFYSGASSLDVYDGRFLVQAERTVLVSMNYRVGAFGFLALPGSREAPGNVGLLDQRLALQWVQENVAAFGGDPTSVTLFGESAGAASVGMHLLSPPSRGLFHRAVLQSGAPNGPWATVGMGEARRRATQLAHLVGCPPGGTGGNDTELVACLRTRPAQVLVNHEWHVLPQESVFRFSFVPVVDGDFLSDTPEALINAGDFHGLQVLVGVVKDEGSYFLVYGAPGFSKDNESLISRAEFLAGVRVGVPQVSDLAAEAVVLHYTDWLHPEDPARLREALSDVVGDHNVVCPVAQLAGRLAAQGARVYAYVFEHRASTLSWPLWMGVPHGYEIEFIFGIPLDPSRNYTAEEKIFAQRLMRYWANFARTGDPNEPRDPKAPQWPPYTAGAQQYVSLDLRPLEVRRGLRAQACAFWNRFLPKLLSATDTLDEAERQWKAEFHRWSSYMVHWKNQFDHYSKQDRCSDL

With `Cc1ccc([N+](=O)[O-])c(C)c1`, the Potency entry in [1], in experiment [3], in [4] and in experiment [5] was “inactive” each time. In [2], the activity change, positive = activation was -82.5%.
Regarding `CC1(C)S[C@@H]2[C@H](N)C(=O)N2[C@H]1C(=O)O`, the Potency entry in [1], in experiment [6], in experiment [7], in [8], in [9] and in [10] was “inactive” throughout.
Consider `CCNCC(O)c1cccc(O)c1` (stereo unspecified), for which the Potency entry in experiment [1] and in experiment [9] was “inactive” in each case.
Turning to `CC[N+](C)(CC)CCOC(=O)C(O)(c1ccccc1)c1ccccc1`, the Potency entry in [1], in experiment [6], in experiment [9] and in experiment [10] was “inactive” in each case.
`CC(C)(C)c1ccc(O)cc1`: the result in experiment [11] was inactive.
Regarding `O=C1CCCCC1CN1CCCCC1` (stereo unspecified), the Potency entry in [1], in experiment [7], in experiment [12], in [8], in experiment [9] and in experiment [10] was “inactive” each time.
Consider `CC(=O)Oc1ccc2c3c1O[C@H]1[C@@H](OC(C)=O)C=C[C@H]4[C@@H](C2)N(C)CC[C@@]341`, for which the Potency result in experiment [1], in experiment [6], in experiment [9] and in [10] was “inactive” each time.
On to `COC1=CC=C2[C@H]3Cc4ccc(OC)c5c4[C@@]2(CCN3C)[C@H]1O5`, for which the Potency entry in [1], in experiment [6], in experiment [9] and in experiment [10] was “inactive” each time.
Consider `C[C@@H]([C@H](O)c1ccccc1)N(C)C`, for which the Potency result in experiment [1] and in experiment [9] was “inactive” in each case.
As for `CC(N)Cc1ccc(O)cc1` (stereo unspecified), the Potency entry in [1] and in experiment [9] was “inactive” each time.
As for `CN[C@H]1C[C@@H](N)[C@H](O)[C@@H](O[C@@H]2O[C@H](CO)[C@H](O)[C@@H]3OC4(O[C@H]23)O[C@H](C(N)CO)[C@H](O)[C@H](O)[C@H]4O)[C@@H]1O` (stereo partly specified), the Potency result in [1] and in experiment [9] was “inactive” each time.
With `CCC(C)(S(=O)(=O)CC)S(=O)(=O)CC`, the Potency entry in [1], in [9] and in experiment [10] was “inactive” throughout.
On to `Cc1ccccc1-n1c(C)nc2ccccc2c1=O`, for which the Potency result in experiment [1], in [6], in experiment [9] and in [10] was “inactive” throughout.
`CC(C)(O)[C@@H]1[C@H]2OC(=O)[C@@H]1[C@]1(O)C[C@H]3O[C@]34C(=O)O[C@H]2[C@]14C`: the Potency result in experiment [1] is “inactive”.
For the compound `NCC(O)c1cccc(O)c1` (stereo unspecified), the Potency entry in experiment [1], in experiment [7], in experiment [8] and in [9] was “inactive” in each case.
For the compound `c1ccccc1`, the Potency result in [9], in experiment [10], in experiment [13], in experiment [14], in experiment [3] and in [15] was “inactive” each time. Further, the Potency result in [4] and in [5] was “inactive” each time.
For the compound `C[C@]12CC[C@H](OS(=O)(=O)O)CC1=CC[C@@H]1[C@@H]2CC[C@]2(C)C(=O)CC[C@@H]12`, the Potency entry in experiment [1], in [7], in experiment [8], in experiment [9] and in [10] was “inactive” throughout. Besides, in experiment [12], the Potency is 21.1 µM (active).
Regarding `Oc1c(Cl)cc(Cl)cc1Cl`, in experiment [11], the compound was called inactive.
Turning to `COC(COC(N)=O)C1=C(N2CC2)C(=O)C(C)=C(N2CC2)C1=O` (stereo unspecified), the Potency was 0.298 µM (active) in [1] and 1.33 µM (active) in [8]. In addition, in experiment [6], the Potency entry is “inactive”.
Regarding `Cc1ccccc1-n1c(CF)nc2ccc(N)cc2c1=O`, the Potency result in experiment [1], in [6], in experiment [7] and in experiment [8] was “inactive” each time. For the same compound, the Potency in experiment [12] was 26.6 µM (active).
As for `C=CCN(C1=NCCN1)c1c(Cl)cccc1Cl`, the Potency entry in experiment [1], in experiment [6], in experiment [9] and in experiment [10] was “inactive” in each case.
On to `O=[N+]([O-])c1cc(I)c(O)c(I)c1`, for which the results for the Potency in experiment [1] and in experiment [6] were 5.31 µM (active) and 13.3 µM (active), respectively. For the same compound, in experiment [8], the Potency entry is “inactive”.
As for `CC(=O)OC1CN2CCC1CC2` (stereo unspecified), the Potency result in experiment [1] and in experiment [9] was “inactive” in each case.
Regarding `CN(C)CCCCCCN(C)C`, the Potency result in [6], in experiment [13] and in experiment [14] was “inactive” each time.
Turning to `CCON=O`, the Potency result in experiment [6], in [9] and in experiment [10] was “inactive” each time.
With `C#CC(C)(O)CC` (stereo unspecified), the Potency result in [1], in [9] and in experiment [10] was “inactive” each time.
As to `CC(=O)OO`, the Potency result in experiment [1], in experiment [9] and in [10] was “inactive” throughout.
With `CCC(N)Cc1c[nH]c2ccccc12` (stereo unspecified), the Potency entry in experiment [1] and in experiment [10] was “inactive” each time. Further, the Potency in [6] was 21.1 µM (active).
Take `c1csc(C2(N3CCCCC3)CCCCC2)c1`: the Potency entry in experiment [1], in experiment [9] and in [10] was “inactive” in each case.
Take `C=CC[C@]1(O)CC[C@H]2[C@@H]3CCC4=CCCC[C@@H]4[C@H]3CC[C@@]21C`: the Potency entry in [1] is “inactive”.
